Measured values from paper PMC6212790, “How bacterial xenogeneic silencer rok distinguishes foreign from self DNA in its resident genome”.
The full ranking holds about 33,000 sequences; the median of “e-score” is about -0.038, and the highest 2% start at about 0.33. Only a selection was taken, and the highest values are over-represented in it overall.

The sequences below were run against T1, GST-Rok-C97-191 (Bacillus subtilis subsp. subtilis str. …, UniProt O34857 97-191) (assay: protein binding microarray; Rok is a gene silencer of Bacillus subtilis; high values mean tight binding). Details: protein: recombinant; tags: GST (pTH5325, pDEST15-Magic modified); dsDNA, one strand shown.
T1 sequence: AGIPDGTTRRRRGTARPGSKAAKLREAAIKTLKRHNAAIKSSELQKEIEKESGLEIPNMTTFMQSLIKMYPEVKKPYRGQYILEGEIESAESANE
Method in brief: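 Each has a 25-mer constant primer and a 35-mer variable part from a de Bruijn sequence of order 10, covering every non-palindromic 8-mer at least 32 times (palindromic 16). Preference for each 8-mer is given as a rank-based, unitless enrichment score (E-score). Its range runs from 0.5 (most favored) to −0.5 (most disfavored).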

Sequence	binding signal
GGATACTA	0.167 E-score
CGACTACC	0.000144 E-score
ACGGGAAA	0.132 E-score
ATTAGAAA	0.282 E-score
CTCTATCA	0.0167 E-score
GAACTAGC	0.205 E-score
AAGCGAGT	-0.052 E-score
AACTATAC	0.253 E-score
CAACAGTA	0.315 E-score
GTCTATTA	0.0713 E-score
CGACCGGA	-0.00838 E-score
ACAAACTA	0.382 E-score
ATAGTTTC	0.292 E-score
ACAGTTGA	0.152 E-score
AATAATAA	0.371 E-score
ACAGATAC	0.252 E-score
AATTAGTG	0.28 E-score
ACTGACGG	-0.0188 E-score
ATTTAATG	0.105 E-score
CCTAAATA	0.155 E-score
CGATATTA	0.286 E-score
AAGGTAGG	-0.00436 E-score

Sequence	binding signal
AATGATCA	0.156 E-score
CTATTACA	0.35 E-score
CATGCCCC	-0.186 E-score
GCTACCAC	0.0411 E-score
ACAATATA	0.354 E-score
GTAGAAAA	0.384 E-score
ATGTATAC	0.308 E-score
GTAGTATA	0.428 E-score
CACGATCA	-0.0988 E-score
ACTCCAGC	0.114 E-score
AATACGCT	-0.133 E-score
ACGTCGAT	0.108 E-score
AAGATGAG	0.0366 E-score
GAATCGCC	0.00133 E-score
CGACTGAA	-0.021 E-score
AACTACGG	0.19 E-score
GATAAAAA	0.234 E-score
GTATCGTA	0.268 E-score
ACGAGCAG	-0.19 E-score
CGAATGAG	-0.0259 E-score
AGCTACCG	0.228 E-score
AATACACA	0.173 E-score

Sequence	binding signal
AGAGAAGG	-0.195 E-score
CTTTGTAC	0.249 E-score
ATATAGAT	0.399 E-score
TCTAATAA	0.105 E-score
ATAGTATG	0.316 E-score
ATCTATCG	0.313 E-score
ACACACCC	-0.0492 E-score
GGAATGGA	-0.114 E-score
AGTTAAAA	0.324 E-score
ATGTAATA	0.32 E-score
ATATTGTG	0.214 E-score
AATTGTAC	0.211 E-score
GATCTAAC	0.0254 E-score
CAAGGATG	-0.044 E-score
GAGTAAAA	0.269 E-score
GGCGACAC	-0.0519 E-score
ATGGTCAA	0.137 E-score
GATTGTAC	0.365 E-score
AAGTTAAG	-0.104 E-score
AAACTCCG	0.115 E-score
GTCCCTGA	-0.188 E-score
ATAAAATG	0.246 E-score

Sequence	binding signal
CCGATATC	0.0718 E-score
ACTACCCA	0.332 E-score
AGGGTCGC	-0.122 E-score
CTTTCTAA	0.1 E-score
GTAATGTA	0.339 E-score
GATAGCTA	0.367 E-score
AAATATTG	0.286 E-score
AAATGGTT	0.177 E-score
AAAGTAGA	0.298 E-score
CAAGGTGA	-0.134 E-score
AAAACTGG	0.0097 E-score
AGAAATAG	0.326 E-score
AGTAGAGA	0.206 E-score
TCAGCCCA	-0.191 E-score
ATGATACG	0.141 E-score
CTACTTAA	0.387 E-score
CCTATTCG	-0.0809 E-score
GGATATAC	0.288 E-score
AGAGGTAA	0.149 E-score
ATATACAA	0.365 E-score
AGGGAAAC	-0.0931 E-score
ACGGCCAG	-0.104 E-score

Sequence	binding signal
CTACCTTA	0.264 E-score
ACTAATTC	0.373 E-score
GTTTTGCA	0.0567 E-score
AACATCCG	0.0335 E-score
ATAGAATA	0.354 E-score
GGAAAATA	0.331 E-score
CGTAGCCC	-0.128 E-score
GGTAAAAA	0.379 E-score
ATGTACTC	0.178 E-score
CCGTTCTA	0.108 E-score
AAATAGAT	0.343 E-score
GCAGATTA	0.028 E-score
GTAATATA	0.335 E-score
TGCGCTAA	-0.0024 E-score
ATTTTCCC	-0.00582 E-score
TATTTACA	0.235 E-score
ATATGGTA	0.331 E-score
ATTAATAC	0.335 E-score
CAATCTGC	0.0189 E-score
AATCCATG	-0.019 E-score
AGGTCCCG	-0.133 E-score
AAACATTC	0.0952 E-score
